# Among all 320,000 compounds or so, about 2,100 (0.66%) were called active. About 53% were inconclusive and are not listed. Calls follow the shape of the dose curve; as a rule, active = well fitted inhibition curve with a large enough effect in the signal ratio, with a control signal flat (not every such curve was filed as active); inconclusive = small, poorly fitted or top-dose-only effect, or effect the other way, or a change in a side signal; inactive = flat fitted curve, though single readings scatter; the % refers to the signal ratio. The sample as a whole holds a higher share of actives than the screen did.
# Assay: qHTS Assay for Lipid Storage Modulators in Drosophila S3 Cells;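 as to cell number change: cells counted by Cell Tracker Red CMTPX staining in the red channel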; as to lipid storage change, negative = inhibition: % is scaled to controls: 0 for no effect and ±100 for the full control effect
# Details: BODIPY lipid droplet fluorescence, 18-24 h, cells fed with added oleic acid; cell number change: measured here: cell count max response; series mostly up to 46.1 µM; lipid storage change, negative = inhibition: at the top concentration
# Summary of the method: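 Drosophila S3 cells loaded with oleic acid (400 uM, as added) and compounds at several concentrations; lipid droplets imaged by 488-nm laser-scanning cytometry, 500–530 nm intensity and object ratio to cell channel. Percent activity normalized to 20 uM Triacsin C.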
# Potency is read from the fitted curve at half-maximal effect.
Structure (SMILES),"lipid storage change, negative = inhibition",cell number change [%],outcome,Potency
O=C(Nc1ccc(Cl)c(S(=O)(=O)N2CCCCC2)c1)c1ccco1,,11.9,,0.291 µM (active)
O=C(CN1C(=O)/C(=C/c2ccccc2)SC1=S)NC1CCS(=O)(=O)C1 (stereo unspecified),-13.4% (inactive),,,
C[C@H](NC(=O)[C@H]1N2C(=O)c3ccccc3C2SC1(C)C)C(=O)N1CCCCC1 (stereo partly specified),,-4.2,,23.1 µM (active)
Cc1ccc(C(=O)c2nc(C(=O)NCCO)nc3ccccc23)cc1,,10.6,inactive,
CC(=O)N1N=C(c2ccc(Cl)cc2)CC1c1ccco1 (stereo unspecified),26.9% (inactive),10.2,,
Cn1cc(/C=C/c2cc[n+](C)cc2)c2cc(F)ccc21,,5.37,,25.9 µM (active)
COc1ccc2c(COC(=O)CNS(=O)(=O)c3ccc(C)c(C)c3)cc(=O)oc2c1,,,inactive,
CCCCc1nnc(NC(=O)CSc2nc(O)c(-c3ccccc3)c(=O)[nH]2)s1,-3.64% (inactive),-17.7,,
CC(C)(C)C(=O)NCCN1CCN(C(=O)C(C)(C)C)CC1,5.31% (inactive),3.18,,
O=C(NCc1ccccc1Cl)c1cnccc1C(F)(F)F,,0.794,inactive,
COCCNC(=O)C12CC3CC(CC(Cl)(C3)C1)C2,,18,inactive,
CCOC(=O)C(C(=O)NCCCN1CCOCC1)C1CCCCC1 (stereo unspecified),-0.852% (inactive),5.53,,
O=C(Nc1ncc(Cc2cccc(Cl)c2)s1)C1CCCO1 (stereo unspecified),0.772% (inactive),-0.923,,
COc1cc(C2NC(=O)NC(C)=C2C(C)=O)cc(OC)c1OC (stereo unspecified),11.4% (inactive),0.318,,
O=C(Cc1cccs1)N(CC1CCCO1)C1(C(=O)NC2CCCC2)CCCCC1 (stereo unspecified),-0.959% (inactive),-0.501,,
Cc1ccc(NC(=S)N/C(=N/S(=O)(=O)c2ccccc2)c2ccccc2)cc1,,,inactive,
CCN(CC)c1ccc(/C=C(/C#N)c2nc3ccccc3[nH]2)c(OC(C)C)c1,,,,3.66 µM (active)
O=C(CCCn1c(SCc2cccc(F)c2)nc2ccccc2c1=O)NCC1CCCO1 (stereo unspecified),-7.37% (inactive),-0.301,,
CC1CCN(C(=O)c2[nH]cnc2C(=O)N[C@@H](CCCCNC(=O)OC(C)(C)C)C(=O)OC(C)(C)C)CC1,-1.71% (inactive),-11.2,,
O=C(O)CCc1ccc(-c2cccs2)n1NC(=O)c1ccc(O)cc1,10.7% (inactive),6.61,,
O=C1NC2(Nc3ccccc31)C(=O)Nc1ccc(Br)cc12 (stereo unspecified),-0.023% (inactive),-0.207,,

Structure (SMILES),"lipid storage change, negative = inhibition",cell number change [%],outcome,Potency
COc1ccc(S(=O)(=O)N(C)CC(=O)NCc2ccc3c(c2)OCO3)cc1,,16.1,,2.06 µM (active)
CCOC(=O)c1[nH]c(C)c(C(=O)OCCN2C(=O)c3ccccc3C2=O)c1C,7.23% (inactive),-20.4,,
O=C(CCN1C(=O)/C(=C/c2ccccc2F)SC1=S)NC1C=CS(=O)(=O)C1 (stereo unspecified),,,inactive,
O=C(NNC(=O)c1cccc(S(=O)(=O)N2CCN(c3ccccc3)CC2)c1)c1ccc(Cl)cc1,2.76% (inactive),-1.16,,
COc1ccc(-n2nnc3c(=O)n(CC(=O)N4CCCCC4)cnc32)cc1,,,inactive,
CCOc1ccc(CCNC(=O)c2cccc(-n3cnnn3)c2)cc1OCC,,-24.8,,0.0731 µM (active)
COc1cccc(NC(=S)Nc2cc(C(=O)O)ccc2N2CC3CC(C2)c2cccc(=O)n2C3)c1 (stereo unspecified),-0.148% (inactive),-20.1,,
COC(=O)c1sccc1NC(=O)CC1C(=O)NCCN1C(=O)Nc1cc(Cl)ccc1OC (stereo unspecified),,13.4,inactive,
CCc1c(C)sc(NC(=O)c2cc(C(C)C)on2)c1C#N,4.2% (inactive),4.86,,
Cc1cc(C(F)(F)F)nn1CC(=O)NCc1cccs1,20.9% (inactive),3.66,,
Oc1ccc(-c2csc(-c3cccnc3)n2)cc1O,,-16.9,inactive,
CS(=O)(=O)c1ccccc1C(=O)Nc1cccc(-c2nc3ccccc3o2)c1,,-20.6,,13 µM (active)
Cc1ccc(S(=O)(=O)N2CCCOC2)cc1,,-23.3,,20.6 µM (active)
COc1ccc(NC(=O)c2cccc(N3C(=O)C4C5C=CC(C6CC56)C4C3=O)c2)c(OC)c1 (stereo unspecified),,,,5.17 µM (active)
COc1ccc(OCCNC(=O)c2ccccc2OCC(=O)N2CCCCC2)cc1,-8.65% (inactive),-14.3,,
COCCN(C(=O)CCl)C(C(=O)NC1CCCCC1)c1ccccc1C (stereo unspecified),,-11.6,,23.1 µM (active)
C(=NC12CN3CN(CN(C3)C1)C2)c1ccc2c(c1)OCO2,,-2.59,,25.9 µM (active)
CCCC(O)(CCC)C(=O)NN(C(=O)OC)c1ccccc1,7.85% (inactive),12.3,,
N#C/C(=C\c1c(N2CCCCCC2)nc2ccccn2c1=O)C(=O)NC1CCS(=O)(=O)C1 (stereo unspecified),,,inactive,
CCOC(=O)c1cc(C)n(-c2ccccc2)c1C,,,inactive,
CN1CCN(C2CCN(Cc3ccc(O)c4ncccc34)CC2)CC1,,8.98,inactive,

Structure (SMILES),"lipid storage change, negative = inhibition",cell number change [%],outcome,Potency
O=S(=O)(Nc1ccc(Cc2ccncc2)cc1)c1ccc(Cl)cc1,5.23% (inactive),4.35,,
CCN1C(=O)/C(=C\c2ccc(-c3cccc(C(=O)OC)c3)o2)SC1=Nc1ccc(C(=O)O)cc1,,-21.2,,6.51 µM (active)
Cc1ccc(S(=O)(=O)c2cc3c(=O)n4cccc(C)c4nc3n(CC3CCCO3)c2=N)cc1C (stereo unspecified),,7.15,inactive,
COc1ccc(Nc2nnc(SCC(=O)Nc3ccc4[nH]c(=O)[nH]c4c3)s2)cc1,,-17.1,inactive,
O=C1NC2(CCSC2)C(=O)N1CC(=O)N(Cc1ccccc1)C1CCS(=O)(=O)C1 (stereo unspecified),-0.0384% (inactive),1.14,,
CCN1CCc2nc(NC(=O)c3ccc4c(c3)OCCO4)sc2C1,-12.2% (inactive),-22.4,,
CCCCNC(=O)/C(C#N)=C/c1ccc(C(=O)OC)cc1,-11.1% (inactive),-26.3,,
Cc1ccc(C(=O)NC2CCS(=O)(=O)C2)cc1S(=O)(=O)N1CCOCC1 (stereo unspecified),-7.04% (inactive),10.2,,
C=CCn1cccc(C(=O)Nc2ccc(Cl)cc2)c1=O,8.12% (inactive),6.52,,
CCOc1ccccc1N1CC(C(=O)Nc2ccccc2N2CCCC2)CC1=O (stereo unspecified),22.4% (inactive),,,
COc1ccc(C(=O)N(Cc2ccco2)Cc2cccs2)c(O)c1,,11,inactive,
O=C(COc1ccccc1)NNC(=S)NC(=O)c1ccc(Cl)cc1Cl,,-11.7,inactive,
CCOc1ccccc1OCCCNCc1ccccc1,26.7% (inactive),2.07,,
CCc1nc(C)cn1S(=O)(=O)c1ccc([N+](=O)[O-])cc1,-3.24% (inactive),7.81,,
Cc1cccc(NS(=O)(=O)c2cn(C)c(=O)n(C)c2=O)c1C,-26.7% (inactive),14.4,,
Cc1ccc(C)c(NC(=O)c2ccc[n+](Cc3ccc([N+](=O)[O-])cc3)c2)c1,-3.16% (inactive),11.2,,
CC(C)CC(=O)N1CCN(Cc2ccc(Cl)cc2)CC1,10.9% (inactive),1.4,,
O=C1NC(=O)C(CC(=O)N(Cc2ccco2)C2(C(=O)NC3CCCC3)CCCCC2)N1 (stereo unspecified),,,inactive,
CCN(CC)S(=O)(=O)c1cccc(C(=O)NC2=NCCS2)c1,-13.9% (inactive),-2.91,,

# From PubChem BioAssay AID2685 (National Center for Advancing Translational Sciences (NCATS), 2010)
